The source made the active and inactive calls. How the source made its calls: active means hit-call score of the fitted dose curve at least 0.9, where 1 is the maximum; inactive means score below 0.9.
Legend:
[1] = read-out: Interleukin-8 (IL8), CXCL8 (gene 3576); assay: BSK_CASM3C_IL8: BioMAP Diversity Plus: CASM3C Assay for Interleukin-8 (IL8) Biomarker Activity (AID 2283042); conditions: primary human coronary artery smooth muscle cells; actives raise or lower the signal;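 further: IL-8 protein level quantified by ELISA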
[2] = read-out: Human Leukocyte Antigen - DR isotype (HLADR), HLA-DRA (gene 3122); assay: BSK_CASM3C_HLADR: BioMAP Diversity Plus: CASM3C Assay for Human Leukocyte Antigen - DR isotype (HLADR) Biomarker Activity (AID 2283043); conditions: primary human coronary artery smooth muscle cells; actives raise or lower the signal;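 further: cell-surface HLA-DR protein level quantified by ELISA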
[3] = read-out: Macrophage colony-stimulating factor (MCSF), CSF1 (gene 1435); assay: BSK_CASM3C_MCSF: BioMAP Diversity Plus: CASM3C Assay for Macrophage colony-stimulating factor (MCSF) Biomarker Activity (AID 2283044); conditions: primary human coronary artery smooth muscle cells; actives raise or lower the signal;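 further: M-CSF protein amount quantified by ELISA after 24 h exposure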
[4] = read-out: Low-density lipoprotein receptor (LDLR), LDLR (gene 3949); assay: BSK_CASM3C_LDLR: BioMAP Diversity Plus: CASM3C Assay for Low-density lipoprotein receptor (LDLR) Biomarker Activity (AID 2283045); conditions: primary human coronary artery smooth muscle cells; actives raise or lower the signal;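 further: LDLR protein level on the cell surface quantified by ELISA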
[5] = read-out: Monocyte Chemoattractant Protein-1 (MCP1), CCL2 (gene 6347); assay: BSK_CASM3C_MCP1: BioMAP Diversity Plus: CASM3C Assay for Monocyte Chemoattractant Protein-1 (MCP1) Biomarker Activity (AID 2283046); conditions: primary human coronary artery smooth muscle cells; actives raise or lower the signal;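 further: MCP-1 level quantified by ELISA 24 h after dosing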
[6] = BSK_CASM3C_Proliferation: Cell Proliferation Assessment in the BioMAP Diversity Plus: CASM3C Assay (AID 2283047); conditions: primary human coronary artery smooth muscle cells;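 further: sulforhodamine B total protein stain as relative cell number at 560 nm; sub-confluent cells exposed 48 h before staining; fitted both ways against DMSO so gain or loss of cell number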
[7] = read-out: Monokine induced gamma interferon (MIG), CXCL9 (gene 4283); assay: BSK_CASM3C_MIG: BioMAP Diversity Plus: CASM3C Assay for Monokine induced gamma interferon (MIG) Biomarker Activity (AID 2283048); conditions: primary human coronary artery smooth muscle cells; actives raise or lower the signal;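 further: MIG protein level measured by ELISA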
[8] = read-out: serum amyloid A (SAA), SAA1 (gene 6288); assay: BSK_CASM3C_SAA: BioMAP Diversity Plus: CASM3C Assay for serum amyloid A (SAA) Biomarker Activity (AID 2283049); conditions: primary human coronary artery smooth muscle cells; actives raise or lower the signal;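 further: SAA protein level quantified by ELISA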
[9] = BSK_CASM3C_SRB: Viability Assessment in the BioMAP Diversity Plus: CASM3C Assay (AID 2283050); conditions: primary human coronary artery smooth muscle cells;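 further: total protein by SRB staining as cytotoxicity measure in parallel cultures; cells exposed to compound for 24 h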
[10] = read-out: Thrombomodulin, THBD (gene 7056); assay: BSK_CASM3C_Thrombomodulin: BioMAP Diversity Plus: CASM3C Assay for Thrombomodulin Biomarker Activity (AID 2283051); conditions: primary human coronary artery smooth muscle cells; actives raise or lower the signal;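 further: thrombomodulin protein level measured by ELISA 24 h after dosing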
[11] = read-out: Tissue Factor, F3 (gene 2152); assay: BSK_CASM3C_TissueFactor: BioMAP Diversity Plus: CASM3C Assay for Tissue Factor Biomarker Activity (AID 2283052); conditions: primary human coronary artery smooth muscle cells; actives raise or lower the signal;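 further: cell surface tissue factor protein level read by ELISA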
[12] = read-out: Interferon-gamma inducible Protein 10 (IP10), CXCL10 (gene 3627); assay: BSK_hDFCGF_IP10: BioMAP Diversity Plus: hDFCGF Assay for Interferon-gamma inducible Protein 10 (IP10) Biomarker Activity (AID 2283053); conditions: primary human foreskin fibroblasts; actives raise or lower the signal
Summary of the method: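 Primary foreskin fibroblasts, human; 24 h compound exposure; IP-10 by ELISA; bidirectional fit vs DMSO.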

[13] = read-out: Urokinase-type plasminogen activator receptor (uPAR), PLAUR (gene 5329); assay: BSK_CASM3C_uPAR: BioMAP Diversity Plus: CASM3C Assay for Urokinase-type plasminogen activator receptor (uPAR) Biomarker Activity (AID 2283054); conditions: primary human coronary artery smooth muscle cells; actives raise or lower the signal;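 further: cell-surface uPAR protein level quantified by ELISA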
[14] = read-out: Vascular cell adhesion molecule 1 (VCAM1), VCAM1 (gene 7412); assay: BSK_CASM3C_VCAM1: BioMAP Diversity Plus: CASM3C Assay for Vascular cell adhesion molecule 1 (VCAM1) Biomarker Activity (AID 2283055); conditions: primary human coronary artery smooth muscle cells; actives raise or lower the signal;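 further: VCAM-1 protein level quantified by ELISA on the cells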
[15] = read-out: Collagen III, COL3A1 (gene 1281); assay: BSK_hDFCGF_CollagenIII: BioMAP Diversity Plus: hDFCGF Assay for Collagen III Biomarker Activity (AID 2283056); conditions: primary human foreskin fibroblasts; actives raise or lower the signal
Summary of the method: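 Human foreskin primary fibroblasts were exposed to test chemicals for 24 h, after which collagen III was quantified by ELISA. Activity was fitted bidirectionally against DMSO as negative control and baseline.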

[16] = read-out: Epidermal growth factor receptor (EGFR), EGFR (gene 1956); assay: BSK_hDFCGF_EGFR: BioMAP Diversity Plus: hDFCGF Assay for Epidermal growth factor receptor (EGFR) Biomarker Activity (AID 2283057); conditions: primary human foreskin fibroblasts; actives raise or lower the signal
Summary of the method: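 hDFCGF system, primary human foreskin fibroblasts; compound 24 h; EGFR measured by ELISA; DMSO = negative control/baseline; bidirectional fitting.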

[17] = read-out: Interleukin-8 (IL8), CXCL8 (gene 3576); assay: BSK_hDFCGF_IL8: BioMAP Diversity Plus: hDFCGF Assay for Interleukin-8 (IL8) Biomarker Activity (AID 2283058); conditions: primary human foreskin fibroblasts; actives raise or lower the signal
Summary of the method: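 hDFCGF human dermal fibroblasts; 24 h chemical exposure; IL-8 by ELISA; bidirectional curve fit vs DMSO baseline; gain or loss of signal scored.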

[18] = BSK_hDFCGF_Proliferation: Cell Proliferation Assessment in the BioMAP Diversity Plus: hDFCGF Assay (AID 2283059); conditions: primary human foreskin fibroblasts;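 further: curves fitted for both rise and fall of signal versus DMSO baseline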
Summary of the method: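 Total protein read at 560 nm after 0.1% SRB staining of TCA-fixed human skin fibroblasts, […]. Activity is fitted in both directions relative to DMSO as baseline.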

[19] = read-out: Macrophage colony-stimulating factor (MCSF), CSF1 (gene 1435); assay: BSK_hDFCGF_MCSF: BioMAP Diversity Plus: hDFCGF Assay for Macrophage colony-stimulating factor (MCSF) Biomarker Activity (AID 2283060); conditions: primary human foreskin fibroblasts; actives raise or lower the signal
Summary of the method: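 Human foreskin primary fibroblasts were treated with test chemical for 24 h, and M-CSF was then measured by ELISA. Data were fitted bidirectionally against DMSO as the negative control and activity baseline.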

[20] = BSK_hDFCGF_SRB: Viability Assessment in the BioMAP Diversity Plus: hDFCGF Assay (AID 2283061); conditions: primary human foreskin fibroblasts;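 further: cells exposed to compound for 24 h before the read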
Summary of the method: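 Human foreskin primary fibroblasts were treated with compound and assessed 24 h after dosing. Total protein was measured by sulforhodamine B staining (0.1% SRB after 10% TCA fixation, 560 nm read) as a cytotoxicity marker, with bidirectional fitting against DMSO baseline.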

Measured: AC50

Oc1ccc2ccccc2c1N=Nc1ccccc1
active: [10] 1.36 µM | [18] 5.03 µM
not listed: [20]
inactive: all other assays above

NS(=O)(=O)c1cc2c(cc1Cl)NCNS2(=O)=O
not listed: [20]
inactive: all other assays above

Clc1cc(Cl)c(Cl)cc1Cl
inactive: all assays above

COc1ccc(C)cc1N
not listed: [20]
inactive: all other assays above

CC(C)(C)c1cc(O)c(C(C)(C)C)cc1O
active: [10] 4.92 µM | [12] 20 µM | [15] 9.11 µM | [18] 29.1 µM | [19] 17.6 µM
not listed: [20]
inactive: all other assays above

CC(=O)C(C)=CC1C(C)=CCCC1(C)C (centres undefined)
inactive: all assays above

OC[C@@H](O)[C@@H](O)[C@H](O)[C@H](O)CO
not listed: [20]
inactive: all other assays above

O=C(O)CCCCC(=O)O
not listed: [20]
inactive: all other assays above

C=CCOC(=O)c1ccccc1C(=O)OCC=C
not listed: [20]
inactive: all other assays above

Cc1cccc(Nc2cc(Cl)nc(SCC(=O)O)n2)c1C
not listed: [20]
inactive: all other assays above

Cc1ccc(N(C)C)cc1
not listed: [20]
inactive: all other assays above

Cc1ccc(C)c(O)c1C
not listed: [20]
inactive: all other assays above

CCCCCCCCCCCCCCCC
not listed: [20]
inactive: all other assays above

CCOC(=O)C(C)(C)Oc1ccc(Cl)cc1
inactive: all assays above

Source: PubChem BioAssay (EPA / NIEHS)
